# About 410 targets per protein were measured; listed, in parts, are those with the strongest signals and a random draw of the rest.
# B1: PNA (Arachis hypogaea), P02872 (protein)
# chain: MKPFCVFLTFFLLLAASSKKVDSAETVSFNFNSFSEGNPAINFQGDVTVLSNGNIQLTNLNKVNSVGRVLYAMPVRIWSSATGNVASFLTSFSFEMKDIKDYDPADGIIFFIAPEDTQIPAGSIGGGTLGVSDTKGAGHFVGVEFDTYSNSEYNDPPTDHVGIDVNSVDSVKTVPWNSVSGAVVKVTVIYDSSTKTLSVAVTNDNGDITTIAQVVDLKAKLPERVKFGFSASGSLGGRQIHLIRSWSFTSTLITTTRRSIDNNEKKIMNMASA
# Assays:
# Assay in all cases: glycan array binding signal (z-score within array); higher = stronger binding
# Details in all cases: glycan notation: IUPAC condensed, linker removed
# [1] = biological target: Fuc(a1-2)Gal(b1-3)[Fuc(a1-4)]GlcNAc(b1-3)[Gal(b1-4)GlcNAc(b1-6)]Gal(b1-4)Glc
# Method in brief: (§1)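 Glycan array data came from 3228 arrays in the Consortium for Functional Glycomics database, and only arrays with an available protein sequence were kept. Glycan names were put into IUPAC-condensed notation, and columns mapping to the same glycan were averaged. The binding signal is a within-array Z-score, averaged across arrays of one protein sequence run at different concentrations or buffers and across linkers. A negative Z-score can be read as non-binding.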
# [2] = biological target: Fuc(a1-2)Gal(b1-4)GlcNAc(b1-2)Man(a1-3)[Fuc(a1-2)Gal(b1-4)GlcNAc(b1-2)Man(a1-6)]Man(b1-4)GlcNAc(b1-4)GlcNAc
# Method in brief: as §1
# [3] = biological target: Fuc(a1-2)Gal(b1-4)GlcNAc(b1-3)Gal(b1-4)GlcNAc
# Method in brief: as §1
# [4] = biological target: Fuc(a1-2)Gal3S(b1-4)GlcNAc
# Method in brief: as §1
# [5] = biological target: Fuc(a1-2)[Gal(a1-3)]Gal(b1-4)[Fuc(a1-3)]Glc
# Method in brief: as §1
# [6] = biological target: Fuc(a1-2)[GalNAc(a1-3)]Gal(b1-4)GlcNAc(b1-3)GalNAc
# Method in brief: as §1
# [7] = biological target: Fuc(a1-3)[3dGal(b1-4)]Glc
# Method in brief: as §1
# [8] = biological target: Fuc(a1-3)[Gal(b1-4)]GlcNAc(b1-2)Man(a1-3)[Fuc(a1-3)[Gal(b1-4)]GlcNAc(b1-2)Man(a1-6)]Man(b1-4)GlcNAc(b1-4)GlcNAc
# Method in brief: as §1
# [9] = biological target: Fuc(a1-3)[Gal(b1-4)]GlcNAc(b1-2)Man(a1-3)[Fuc(a1-3)[Gal(b1-4)]GlcNAc(b1-2)Man(a1-6)]Man(b1-4)GlcNAc(b1-4)[Fuc(a1-6)]GlcNAc
# Method in brief: as §1
# [10] = biological target: Fuc(a1-3)[Gal3S(b1-4)]Glc
# Method in brief: as §1
# [11] = biological target: Fuc(a1-6)GlcNAc
# Method in brief: as §1
# [12] = biological target: Gal(a1-2)Gal
# Method in brief: as §1
# [13] = biological target: Gal(a1-3)Gal(b1-4)GlcNAc(b1-2)Man
# Method in brief: as §1
# [14] = biological target: Gal(b1-3)Gal(b1-4)GlcNAc
# Method in brief: as §1
# [15] = biological target: Gal(b1-3)GalNAc(a1-3)[Fuc(a1-2)]Gal(b1-4)Glc
# Method in brief: as §1
# [16] = biological target: Gal(b1-3)GalNAc(a1-3)[Fuc(a1-2)]Gal(b1-4)GlcNAc
# Method in brief: as §1
# [17] = biological target: Gal(b1-3)GalNAc(b1-3)Gal
# Method in brief: as §1
# [18] = biological target: Gal(b1-3)GalNAc(b1-3)Gal(a1-4)Gal(b1-4)Glc
# Method in brief: as §1
# [19] = biological target: Gal(b1-3)GalNAc(b1-4)Gal(b1-4)Glc
# Method in brief: as §1
# [20] = biological target: Gal(b1-3)GalNAc(b1-4)Gal3S(b1-4)Glc
# Method in brief: as §1
# [21] = biological target: Gal(b1-3)GalNAc(b1-4)[Neu5Ac(a2-3)]Gal(b1-4)Glc
# Method in brief: as §1
# [22] = biological target: Gal(b1-3)GalNAc(b1-4)[Neu5Gc(a2-3)]Gal(b1-4)Glc
# Method in brief: as §1
# [23] = biological target: Gal(b1-3)GlcNAc(b1-3)Gal(b1-4)Glc
# Method in brief: as §1
# [24] = biological target: Gal(b1-3)[GlcNAc(b1-6)]GalNAc
# Method in brief: as §1
# [25] = biological target: Gal(b1-4)GlcNAc(b1-2)Man(a1-3)[GlcNAc(b1-4)][Gal(b1-4)GlcNAc(b1-2)Man(a1-6)]Man(b1-4)GlcNAc(b1-4)GlcNAc
# Method in brief: as §1
# [26] = biological target: Gal(b1-4)GlcNAc(b1-2)Man(a1-6)Man(b1-4)GlcNAc(b1-4)GlcNAc
# Method in brief: as §1
# [27] = biological target: Gal(b1-4)GlcNAc(b1-2)[Gal(b1-4)GlcNAc(b1-4)]Man(a1-3)[Gal(b1-4)GlcNAc(b1-2)Man(a1-6)]Man(b1-4)GlcNAc(b1-4)GlcNAc
# Method in brief: as §1
# [28] = biological target: Gal(b1-4)GlcNAc(b1-2)[Gal(b1-4)GlcNAc(b1-6)]Man(a1-6)[Gal(b1-4)GlcNAc(b1-2)Man(a1-3)]Man(b1-4)GlcNAc(b1-4)[Fuc(a1-6)]GlcNAc
# Method in brief: as §1
# [29] = biological target: Gal(b1-4)GlcNAc(b1-3)Fuc
# Method in brief: as §1
# [30] = biological target: Gal(b1-4)GlcNAc(b1-3)[Fuc(a1-3)GlcNAc(b1-6)]Gal(b1-4)Glc
# Method in brief: as §1
# [31] = biological target: Gal(b1-4)GlcNAc(b1-3)[Gal(b1-4)GlcNAc(b1-6)]Gal(b1-4)GlcNAc
# Method in brief: as §1
# [32] = biological target: Gal(b1-4)GlcNAc(b1-3)[Gal(b1-4)GlcNAc(b1-6)]Gal(b1-4)GlcNAc(b1-3)[Gal(b1-4)GlcNAc(b1-6)]Gal(b1-4)GlcNAc(b1-3)[Gal(b1-4)GlcNAc(b1-6)]Gal(b1-4)GlcNAc(b1-3)[Gal(b1-4)GlcNAc(b1-6)]Gal(b1-4)GlcNAc(b1-3)Gal(b1-4)Glc
# Method in brief: as §1
# [33] = biological target: Gal(b1-4)GlcNAc(b1-6)[Gal(b1-3)]GalNAc
# Method in brief: as §1
# [34] = biological target: Gal3S(b1-4)[Fuc(a1-3)]Glc
# Method in brief: as §1
# [35] = biological target: Gal6S(b1-3)GlcNAc6S
# Method in brief: as §1
# [36] = biological target: Gal6S(b1-4)Glc
# Method in brief: as §1
# [37] = biological target: GalNAc(b1-3)Gal(a1-4)Gal(b1-4)GlcNAc
# Method in brief: as §1
# [38] = biological target: GalNAc(b1-4)Gal3S(b1-4)Glc
# Method in brief: as §1
# [39] = biological target: Glc(a1-2)Glc
# Method in brief: as §1
binder,measurement,setting,value
B1,glycan array binding signal (z-score),[1],-0.127
same,glycan array binding signal (z-score),[2],-0.116
same,glycan array binding signal (z-score),[3],-0.144
same,glycan array binding signal (z-score),[4],-0.183
same,glycan array binding signal (z-score),[5],-0.09
same,glycan array binding signal (z-score),[6],-0.177
same,glycan array binding signal (z-score),[7],-0.195
same,glycan array binding signal (z-score),[8],-0.106
same,glycan array binding signal (z-score),[9],-0.162
same,glycan array binding signal (z-score),[10],-0.195
same,glycan array binding signal (z-score),[11],-0.195
same,glycan array binding signal (z-score),[12],-0.169
same,glycan array binding signal (z-score),[13],-0.115
same,glycan array binding signal (z-score),[14],-0.001
same,glycan array binding signal (z-score),[15],6
same,glycan array binding signal (z-score),[16],8.53
same,glycan array binding signal (z-score),[17],5.33
same,glycan array binding signal (z-score),[18],3.33
same,glycan array binding signal (z-score),[19],7.85
same,glycan array binding signal (z-score),[20],9.11
same,glycan array binding signal (z-score),[21],3.91
same,glycan array binding signal (z-score),[22],4.74
same,glycan array binding signal (z-score),[23],0.203
same,glycan array binding signal (z-score),[24],3.79
same,glycan array binding signal (z-score),[25],-0.309
same,glycan array binding signal (z-score),[26],-0.171
same,glycan array binding signal (z-score),[27],-0.118
same,glycan array binding signal (z-score),[28],-0.186
same,glycan array binding signal (z-score),[29],-0.195
same,glycan array binding signal (z-score),[30],-0.247
same,glycan array binding signal (z-score),[31],-0.153
same,glycan array binding signal (z-score),[32],4.16
same,glycan array binding signal (z-score),[33],5.42
same,glycan array binding signal (z-score),[34],-0.222
same,glycan array binding signal (z-score),[35],-0.244
same,glycan array binding signal (z-score),[36],-0.174
same,glycan array binding signal (z-score),[37],-0.197
same,glycan array binding signal (z-score),[38],-0.195
same,glycan array binding signal (z-score),[39],-0.195

# Source: the supplement of paper PMC8728848
